Measured values as given in PubChem BioAssay (NCATS).
“And” between values parts separate entries of the source, which are not always exact repeats. Identical values can stand only once. Inconclusive results are not listed. A number with no mark means an inactive call. The source made the active and inactive calls. Calls come from the whole dose curve.

Experiments:
[1] = molecular target: Bile acid receptor (Homo sapiens) (UniProt Q96RI1); experiment: qHTS assay for small molecule agonists of farnesoid X receptor signaling (AID 588527); conditions: HEK293T FXR-UAS-bla, beta-lactamase ratio, 16 h; activation: hits give high values;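 note: series mostly up to about 77 µM; 0% = vehicle basal and 100% = reference agonist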
Bile acid receptor (Homo sapiens), sequence (Q96RI1 whole entry, looked up): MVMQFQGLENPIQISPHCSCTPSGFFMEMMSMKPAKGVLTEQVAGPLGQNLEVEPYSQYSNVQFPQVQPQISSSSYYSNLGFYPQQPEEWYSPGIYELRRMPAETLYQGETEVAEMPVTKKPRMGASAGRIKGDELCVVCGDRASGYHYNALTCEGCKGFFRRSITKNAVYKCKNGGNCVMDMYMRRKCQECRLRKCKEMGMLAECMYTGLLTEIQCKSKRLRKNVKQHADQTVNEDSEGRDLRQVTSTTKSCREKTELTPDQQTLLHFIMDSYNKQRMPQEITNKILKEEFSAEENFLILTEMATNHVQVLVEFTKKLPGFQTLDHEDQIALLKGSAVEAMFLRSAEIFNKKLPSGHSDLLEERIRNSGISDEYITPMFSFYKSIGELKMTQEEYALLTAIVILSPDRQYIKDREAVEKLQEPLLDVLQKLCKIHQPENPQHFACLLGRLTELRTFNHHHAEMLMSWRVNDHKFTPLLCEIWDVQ
Method in brief: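 Read-out: beta-lactamase reporter fluorescence with CCF4 substrate in GeneBLAzer FXR-UAS-bla HEK293T cells, after 16 h compound exposure at 37 C. Response scaled between DMSO basal (0%) and chenodeoxycholic acid at 100 uM (100%).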

[2] = molecular target: Peroxisome proliferator-activated receptor delta (Homo sapiens) (UniProt Q03181); experiment: qHTS assay for small molecule agonists of peroxisome proliferator-activated receptor delta signaling (AID 588534);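 note: 0% = DMSO basal wells and 100% = positive control agonist at 10 µM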
Peroxisome proliferator-activated receptor delta (Homo sapiens), sequence (Q03181 whole entry, looked up): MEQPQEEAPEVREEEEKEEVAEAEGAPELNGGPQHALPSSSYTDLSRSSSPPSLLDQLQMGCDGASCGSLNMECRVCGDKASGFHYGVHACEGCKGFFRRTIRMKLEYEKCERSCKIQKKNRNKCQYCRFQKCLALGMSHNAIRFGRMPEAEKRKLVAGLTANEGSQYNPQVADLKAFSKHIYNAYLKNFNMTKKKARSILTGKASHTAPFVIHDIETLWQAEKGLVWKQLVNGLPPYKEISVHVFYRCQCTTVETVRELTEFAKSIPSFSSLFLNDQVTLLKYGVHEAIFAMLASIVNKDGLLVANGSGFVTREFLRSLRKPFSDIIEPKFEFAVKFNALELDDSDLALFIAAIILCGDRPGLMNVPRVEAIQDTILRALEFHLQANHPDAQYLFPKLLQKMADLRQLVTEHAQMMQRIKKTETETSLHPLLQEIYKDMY
Method in brief: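 Agonist-mode qHTS; reporter cells, 5 hrs 37 C pre-incubation; compound titration, 18 hrs 37 C; CCF4 dye, 2 hrs RT; fluorescence read. EC50/efficacy via Hill fit.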

CCCCC(C=O)CC (centres undefined)
activation [1]: -2.35%
outcome [2]: inactive

CC(O)CC(C)O (centres undefined)
activation [1]: -1.48%
outcome [2]: inactive

Nc1ccccc1[N+](=O)[O-]
activation [1]: -3.44%
outcome [2]: inactive

CCCCCCCCCc1ccccc1
activation [1]: 2.7%
outcome [2]: inactive

CCC(=O)/C=C/C1C(C)=CCCC1(C)C (centres undefined)
activation [1]: -0.845%
outcome [2]: inactive

COC(=O)c1c(Cl)nn(C)c1S(=O)(=O)NC(=O)Nc1nc(OC)cc(OC)n1
activation [1]: 3.79%
outcome [2]: inactive

C=C(C)C(=O)OCC(CC)(COC(=O)C(=C)C)COC(=O)C(=C)C
activation [1]: -1.88%
outcome [2]: inactive

CCCCCCc1ccc(N)cc1
activation [1]: -3.51%
outcome [2]: inactive

CC(C)=CCC[C@@H](C)[C@H]1CC[C@@]2(C)C3=C(CC[C@]12C)[C@@]1(C)CC[C@H](O)C(C)(C)[C@@H]1CC3
activation [1]: -5.29%
outcome [2]: inactive

O=C(O)c1ccc(Cl)cc1Cl
activation [1]: -2.47%
outcome [2]: inactive

NC(=S)NNC(N)=S
activation [1]: 0.327% and 1.24%
outcome [2]: inactive

Cc1ccc([N+](=O)[O-])c(C)c1
activation [1]: 0.441% and 0.298%
outcome [2]: inactive

CCCCCCc1ccc(-c2ccc(C#N)cc2)cc1
activation [1]: -1.9%
outcome [2]: inactive

NC=O
activation [1]: -0.541%
outcome [2]: inactive

O=Cc1cccc(Br)c1
activation [1]: -4.69%
outcome [2]: inactive

CC(C)OCC1CO1 (centres undefined)
activation [1]: -0.0386%
outcome [2]: inactive

Cc1cc(C)cc(N)c1
activation [1]: -1.69%
outcome [2]: inactive

Nc1c(N=Nc2ccc(S(=O)(=O)CCOS(=O)(=O)O)cc2)c(S(=O)(=O)O)cc2cc(S(=O)(=O)O)c(N=Nc3ccc(S(=O)(=O)CCOS(=O)(=O)O)cc3)c(O)c12
activation [1]: 4.58%
outcome [2]: inactive

CC(=O)OC1CC(C)OC(C)O1 (centres undefined)
activation [1]: -3.17% and -0.0131%
outcome [2]: inactive

O=C(O)CN(CCCN(CC(=O)O)CC(=O)O)CC(=O)O
activation [1]: 8.42%
outcome [2]: inactive

CCNc1cc(O)ccc1C
activation [1]: 2%
outcome [2]: inactive

Nc1cc(Cl)nc(C(=O)O)c1Cl
activation [1]: -2.93%
outcome [2]: inactive

CCCCCCC(O)CCCCCCCCCCC(=O)O (centres undefined)
activation [1]: 3.12%
outcome [2]: inactive

CC(C)O
activation [1]: -0.657%
outcome [2]: inactive

CCCCCC/C(C=O)=C\c1ccccc1
activation [1]: -2.14%
outcome [2]: inactive

C=C(C)C1CC=C(C)C(OC(C)=O)C1 (centres undefined)
activation [1]: -0.422%
outcome [2]: inactive

OB(O)O
activation [1]: 1.87% and 2.1%
outcome [2]: inactive

CC(COc1ccc(C(C)(C)C)cc1)OS(=O)OCCCl (centres undefined)
activation [1]: 3.02%
outcome [2]: inactive

CC(C)C(=O)OCC(C)(C)C(O)C(C)C (centres undefined)
activation [1]: -0.406%
outcome [2]: inactive

Cl[Si](Cl)(Cl)c1ccccc1
activation [1]: 0.575%
outcome [2]: inactive

CSc1ccc(Cl)cc1
activation [1]: -0.0441%
outcome [2]: inactive

Cn1sccc1=O
activation [1]: 1.01%
outcome [2]: inactive

NC(=O)Nc1nc2ccccc2[nH]1
activation [1]: -1.18%
outcome [2]: inactive

CCCC(C)CO (centres undefined)
activation [1]: 1.08%
outcome [2]: inactive

C/C=C/C/C=C\CCCCCCCCOC(C)=O
activation [1]: -4.9%
outcome [2]: inactive

O=C(O)C(Oc1ccc(Cl)cc1)Oc1ccc(Cl)cc1
activation [1]: -1.96%
outcome [2]: inactive

O=C(O)c1ccc(CO)o1
activation [1]: 0.258%
outcome [2]: inactive

O=C1OC(=O)c2c(Cl)c(Cl)c(Cl)c(Cl)c21
activation [1]: -0.745% and 3.66%
outcome [2]: inactive

Nc1cccc(O)c1
activation [1]: -1.81%
outcome [2]: inactive

CCCCCCCCCCCCCCCO
activation [1]: -2.39%
outcome [2]: inactive

CCCCOC(=O)[C@@H](C)Oc1ccc(Oc2ccc(C(F)(F)F)cn2)cc1
activation [1]: -2.63%
outcome [2]: inactive

CC(C=O)Cc1ccc(C(C)(C)C)cc1 (centres undefined)
activation [1]: 0.434% and 1.86%
outcome [2]: inactive

N#CC1(O)CCCCC1
activation [1]: -2.07%
outcome [2]: inactive

O=C=Nc1ccc(Cc2ccc(N=C=O)cc2)cc1
activation [1]: 3.57% and 0.965%
outcome [2]: inactive

CCCC[O][Al]([O]CCCC)[O]CCCC
activation [1]: 1.48%
outcome [2]: inactive

CCCCCCCCOC(=O)c1cc(O)c(O)c(O)c1
activation [1]: 5.29%
outcome [2]: inactive

C[Si](C)(C)Cl
activation [1]: 1.08%
outcome [2]: inactive

Cc1ccc(C)cc1
activation [1]: -1.18%
outcome [2]: inactive

C/C(Cl)=C/CCl
activation [1]: 0.345%
outcome [2]: inactive

C1COC1
activation [1]: -2.57%
outcome [2]: inactive

O=[N+]([O-])c1cccc(Cl)c1Cl
activation [1]: -2.65% and -2.56%
outcome [2]: inactive

Nc1cc(Cl)c([N+](=O)[O-])cc1O
activation [1]: -1.43%
outcome [2]: inactive

CC(C)(C)c1cc(C(C)(C)C)c(O)c(C(C)(C)C)c1
activation [1]: 8.66%
outcome [2]: inactive

Cc1cc(C)cc([N+](=O)[O-])c1
activation [1]: -0.797%
outcome [2]: inactive

CC(=O)Nc1ccc(N=Nc2cc(C)ccc2O)cc1
activation [1]: 0.585%
outcome [2]: inactive

O=C(O)CN(CCO)CCN(CC(=O)O)CC(=O)O
activation [1]: -2.73%
outcome [2]: inactive

C=CC(=O)OCCCCCCOC(=O)C=C
activation [1]: -0.189%
outcome [2]: inactive

CCCCCCCN
activation [1]: -2.09%
outcome [2]: inactive

CC(C)CCCCCCc1ccc(O)cc1
activation [1]: 6.07%
outcome [2]: inactive

Cn1c(=O)[nH]c(=O)n(C2CCC(O)CC2)c1=O (centres undefined)
activation [1]: -4.56%
outcome [2]: inactive

O=C(O)CCSSCCC(=O)O
activation [1]: -1.56%
outcome [2]: inactive

Cc1ccc(N)c(S(=O)(=O)O)c1
activation [1]: 4.47%
outcome [2]: inactive

Cc1ccc(N=Nc2c(O)ccc3ccccc23)c(C)c1
activation [1]: -0.864%
outcome [2]: inactive

O=CNc1ccccc1
activation [1]: -1.29%
outcome [2]: inactive

CCCCCCCCCCCCCCCCCC(=O)OC[C@@H](O)[C@H]1OC[C@H](O)[C@H]1O
activation [1]: 5.18%
outcome [2]: inactive

Cc1ccccc1OCC1CO1 (centres undefined)
activation [1]: -1.27%
outcome [2]: inactive

CCCCCCCCCCCCCCN
activation [1]: 2.17%
outcome [2]: inactive
